Compound activity: PubChem BioAssay, National Center for Advancing Translational Sciences (NCATS)
KB-V1 cytotox: KB-V1 MDR subline cytotoxicity; KB-V1 MDR cells viability, CellTiter-Glo, 72 h; Potency, µM (doses to about 46.1 µM), usual class: cytotoxic; hit rate 3.4% among 400,000; AID 1347076; further: nearly all actives have a fitted effect of over 60% in size
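Luminescent ATP read-out (CellTiter-Glo, 10 min) measures survival of drug-selected KB-V1 MDR cells after 72 h, 37 degrees C compound exposure. Medium: phenol-red-free DMEM, 10% FBS. Values from fitted concentration-response curves.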
SW480 rerep: inducers of DNA re-replication in SW480 colon cancer cells | SW480 DNA re-replication, Hoechst DNA content imaging, 48 h | hit rate 1.8% among 340,000 | AID 624297 | Potency, µM (highest dose often 46.1 µM), actives largely listed as activators; further: nearly all actives have a fitted effect of over 55% in size
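Readout is total intensity of Hoechst-stained nuclei, excited at 405 nm and collected at 500-530 nm. Compound treatment lasted 48 hr at 37 C in 5% CO2 before staining.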
IL-1B inflam inh: inflammasome signaling inhibition, IL-1 beta readout; THP-1 LPS/ATP IL-1B secretion, AlphaLISA, 16 h; active compounds read low; hit rate 4.7% among 360,000; activity change, % at 57.5 µM; in the data active means activity change below about -50%; inconclusive means mostly about -30% to -49%
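THP-1 cells pretreated 1 hr with compounds (up to 57.5 uM final), then stimulated with LPS (250 ng/mL final) plus ATP (1.25 mM final); secreted IL-1B measured by AlphaLISA after 16 hr, decreased signal indicating inhibition.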
KB-3-1 cytotox: KB-3-1 parental cell cytotoxicity. hit rate 1.4% among 400,000. KB-3-1 viability, CellTiter-Glo ATP luminescence, 72 h. AID 1347075. Potency, µM (titrated, usually from 46.1 µM), actives largely listed as cytotoxic; further: nearly all actives have a fitted effect of over 60% in size
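Here the drug-naive KB-3-1 line serves as comparator for MDR sub-line selectivity; cells received compound titrations, 72 h at 37 °C, then CellTiter-Glo readout.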
MCF10A rerep: inducers of DNA re-replication in MCF 10A breast cells; MCF 10A DNA re-replication, Hoechst nuclear intensity, 48 h; Potency, µM (series often up to 46.1 µM), most hits filed as activators; hit rate 2.9% among 350,000; further: nearly all actives have a fitted effect of over 50% in size
Large screens that a line does not name were inactive. Compounds with a hit are over-represented: about 9.9% of the library has one in this group of screens. Unless noted, the call rests on the fitted dose curve; in most records, active means well fitted curve in the direction sought with a large enough effect; inconclusive means small, poorly fitted or top-dose-only effect, or another doubt; inactive means no such curve, though single readings can be large; an effect the other way counts as inactive or inconclusive.

CCOC(=O)CC1COc2ccccc2N1C(=O)c1ccc(C)cc1 (stereo not drawn)	KB-V1 cytotox 18.4µM
O=C(OC1C2CCC1C1CN(CCc3ccccc3)CC12)c1ccccc1 (stereo not drawn)	SW480 rerep inconclusive, IL-1B inflam inh -67.3
COc1ccc(C(=O)Nc2nc3ccccc3s2)c(OC)c1	KB-V1 cytotox 6.51µM, SW480 rerep inconclusive, KB-3-1 cytotox 7.31µM, MCF10A rerep inconclusive
COc1ccc(-c2nc(NC(=O)C3CCN(c4nc5ccccc5o4)CC3)sc2C)cc1	SW480 rerep inconclusive, KB-3-1 cytotox 26µM
c1ccc(COc2ncnc3c2ncn3CCCN2CCN(Cc3cccc4ccccc34)CC2)cc1	KB-V1 cytotox inconclusive, KB-3-1 cytotox 14.6µM (no result: SW480 rerep, MCF10A rerep)
COc1cc(NC(=O)Cn2c(=O)n(CC3CCC(C(=O)NCCc4ccccc4)CC3)c(=O)c3ccccc32)cc(OC)c1 (stereo not drawn)	none (no result: SW480 rerep, IL-1B inflam inh, MCF10A rerep)
C=C(C)COc1ccc(-c2[nH]ncc2-c2ccc(OC)cc2)c(O)c1	MCF10A rerep inconclusive
CCOC(=O)N/N=C/c1ccc(N(CC)CC)cc1O	KB-V1 cytotox inconclusive, SW480 rerep 16µM, KB-3-1 cytotox 21µM, MCF10A rerep 23µM
COc1ccccc1CNC(=O)CCNS(=O)(=O)/C=C/c1ccc(C)cc1	IL-1B inflam inh -55
CCN=c1scc(-c2ccco2)n1/N=C/c1ccc(O)cc1	MCF10A rerep 23.1µM
COc1ccc(NC(=O)N(C2CCCCC2)C2CCN(C(C)C)CC2)c(OC)c1	KB-V1 cytotox 14.6µM
COc1ccccc1NC(=S)N(CCc1ccc(OC)c(OC)c1)Cc1ccccn1	KB-V1 cytotox inconclusive
N#CC1(NC(=O)CN2C(=O)c3ccc([N+](=O)[O-])cc3C2=O)CCCCC1	none
O=C(NCc1ccccc1Cl)C1CCCN(C(=O)c2cnn(-c3ccc(F)cc3)c2-n2cccc2)C1 (stereo not drawn)	KB-V1 cytotox 16µM, KB-3-1 cytotox inconclusive (no result: SW480 rerep, IL-1B inflam inh, MCF10A rerep)
CCN(CCNC(=O)Nc1ccc(Cl)cc1)c1ccccc1	KB-V1 cytotox inconclusive, SW480 rerep inconclusive, KB-3-1 cytotox inconclusive, MCF10A rerep 18µM
CN(C(=O)c1cccc(NC(=O)Cc2ccc(NC(=O)C3CCCN(S(=O)(=O)c4cccc([N+](=O)[O-])c4)C3)cc2)c1)C1CCCCC1 (stereo not drawn)	none
COc1ccc(-c2cccc(NS(=O)(=O)c3ccc(C)s3)c2)nn1	none (no result: SW480 rerep, IL-1B inflam inh, MCF10A rerep)
COc1ccccc1CNC(=O)c1cc(C2CC2)nc2c1cnn2C(C)C	KB-V1 cytotox 2.9µM, MCF10A rerep inconclusive
C=C1C=C(C(F)(F)F)n2ncc(C(=O)NCc3ccc(F)cc3)c2N1	none (no result: SW480 rerep, IL-1B inflam inh, MCF10A rerep)
Cc1ccc(-c2csc(N=C(N)N)n2)cc1	SW480 rerep inconclusive, IL-1B inflam inh -60.8, MCF10A rerep inconclusive
COc1cc(/C=C(\C#N)C(=O)Nc2cc(C(F)(F)F)ccc2Cl)ccc1OCC(=O)Nc1cccc(C(F)(F)F)c1	SW480 rerep inconclusive, MCF10A rerep 20.6µM
CCOC(=O)c1[nH]c2ccc(OC)cc2c1NC(=O)OC	none
O=C(CNC(=O)c1ccccc1F)NCCOc1ccccc1Cl	none
O=C(Nc1nn(Cc2ccc(Cl)cc2)cc1Br)c1ccc(COc2ccccc2Cl)o1	KB-V1 cytotox 16µM, IL-1B inflam inh inconclusive, KB-3-1 cytotox inconclusive
CC(=O)Nc1ccc(CN2CCc3c([nH]c4ccccc34)C2C(C)(C)C)cc1 (stereo not drawn)	none
CCCCNc1nc2c(S(=O)(=O)c3ccccc3)nnn2c2ccccc12	none
COc1ccc(C(=O)c2oc3ccc(OC)cc3c2N)cc1	IL-1B inflam inh inconclusive, MCF10A rerep 26µM
CCCC(O)(c1ccc(Br)cc1)C(CN1CCOCC1)c1ccc(Cl)cc1 (stereo not drawn)	KB-V1 cytotox inconclusive, SW480 rerep inconclusive, IL-1B inflam inh -84.1, KB-3-1 cytotox inconclusive, MCF10A rerep inconclusive
O=S(=O)(c1ccc(Cl)cc1)c1cnc2ccccc2n1	SW480 rerep inconclusive, IL-1B inflam inh -99, MCF10A rerep inconclusive
O=[N+]([O-])c1cc(S(=O)(=O)C(F)(F)F)ccc1Sc1nc2ccccc2[nH]1	SW480 rerep inconclusive, IL-1B inflam inh -103, KB-3-1 cytotox inconclusive, MCF10A rerep 3.7µM
OCCC1CN(CCCc2ccccc2)CCN1Cc1ccccc1 (stereo not drawn)	none
CCCN(CC(=O)NC(=O)NCc1ccccc1)CC(=O)Nc1ccc(F)c(F)c1F	KB-V1 cytotox inconclusive, IL-1B inflam inh inconclusive (no result: SW480 rerep, MCF10A rerep)
O=C1NC(=O)C2(CCCC2c2ccccc2)N1 (stereo not drawn)	none
COCc1c(C(=O)OCC(=O)N2c3ccccc3CC2C)oc2ccccc12 (stereo not drawn)	none
COc1ccccc1NC(=S)NCCc1c[nH]c2ccccc12	SW480 rerep inconclusive
O=C(c1ccc(S(=O)(=O)N2CCOCC2)cc1)N1CCN(c2cccc(Cl)c2)CC1	KB-V1 cytotox 15µM
CSCCC(NC(=O)c1ccco1)C(=O)NCc1ccc2c(c1)OCO2 (stereo not drawn)	none
COc1ccc(C2CC(c3cccs3)n3nc(N)nc3N2)cc1 (stereo not drawn)	SW480 rerep inconclusive, IL-1B inflam inh -58.6, MCF10A rerep inconclusive
Cc1ccc2c(c1)-c1c(c(C(=O)NCCc3ccccc3)nn1C)CS2	none (no result: SW480 rerep, IL-1B inflam inh, MCF10A rerep)
C=C(C)c1cccc(C(C)(C)NC(=O)N2CCC(C)CC2)c1	KB-V1 cytotox 18.4µM, IL-1B inflam inh inconclusive
O=C(Nc1ccccc1-c1nc2ccccc2[nH]1)c1ccc(S(=O)(=O)N2CCCCC2)cc1	KB-V1 cytotox inconclusive, MCF10A rerep inconclusive
CCc1cc(C(=O)OC)c(NC(=O)c2cc(Br)cs2)s1	KB-V1 cytotox 16µM
Cc1ccc([N+](=O)[O-])cc1N/C=C1\CCCCC1=O	none
Cc1c(Cl)cccc1N=Cc1ccc([N+](=O)[O-])s1	SW480 rerep inconclusive, IL-1B inflam inh -102, MCF10A rerep inconclusive
O=C(CSc1ccc(Cl)cc1)N1CCN(c2ncc(C(F)(F)F)cc2Cl)CC1	KB-V1 cytotox 15µM, MCF10A rerep inconclusive
O=C(OCC(=O)N1CCCC1)c1c[nH]c2ccccc12	none
CC(C)(C)C(=O)Nc1cc2nn(-c3ccccc3)nc2cc1Cl	SW480 rerep 7.3µM, MCF10A rerep inconclusive
c1ccc2sc(Nc3nc4cc5c(cc4s3)OCO5)nc2c1	SW480 rerep inconclusive, MCF10A rerep 18µM
NNc1nc(-c2ccccc2Cl)nc2sc3c(c12)CCCC3	KB-V1 cytotox 4.6µM, SW480 rerep inconclusive, KB-3-1 cytotox inconclusive
COc1ccccc1C(=O)NNC1CC(=O)N(c2ccc3c(c2)OCCO3)C1=O (stereo not drawn)	none
